Screening results (PubChem)
Rab9 promoter act: Rab9 promoter activation. AID 485297. Huh7 Rab9 promoter-luciferase reporter, luminescence, 24 h. Potency, µM (titrated, usually from 9.22 µM), without a hit: top-dose activation, negative = inhibition, hits mostly activators. hit rate 2.8% among 320,000; note: % of control where 0% means no effect; nearly all actives have a fitted effect of over 60% in size
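Huh7 cells stably carrying a Rab9 promoter-luciferase reporter, 1500 cells per well in OP-MEM I with 10% FBS, treated with compound 24 hours at 37C. Luciferase activity read by luminescence after 10 minutes with Amplite reagent.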
Luc counter: counter-screen: inhibitors of Kinase-Glo firefly luciferase; Potency, µM (doses to about 38.3 µM), for the others: top-dose activity change, negative = inhibition, hits mostly inhibitors; hit rate 0.28% among 200,000; Kinase-Glo luciferase, ATP luminescence, 8 min; Q27757; AID 1379; note: % is set by controls: 0 for no effect and ±100 for the full control effect; nearly all actives have a fitted effect of over 60% in size
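Inhibition of Kinase-Glo luciferase light generation was assessed at 10 uM ATP in pH 7.2 imidazole buffer, with luminescence measured after eight minutes at ambient temperature.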
ELG1 genotox: inducers of genotoxicity in HEK293T ELG1-luciferase cells; Potency, µM (doses to about 46 µM), for the others: top-dose activity change, positive = activation, actives largely listed as activators; HEK293T ELG1-luciferase reporter, luminescence, 16 h; hit rate 1.3% among 330,000; AID 504466; note: % of control where 0% means no effect; nearly all actives have a fitted effect of over 60% in size
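Quantitative HTS format in 1536-well plates. HEK293T ELG1-luciferase reporter cells receive test compound and are incubated 16 hr at 37 °C, 5% CO2; ONE-Glo added, 30 min room temperature, then luminescence read.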
NPC1 prom act: activates the NPC1 promoter; Huh7 NPC1 promoter luciferase reporter, 24 h; Potency, µM (series often up to 9.22 µM), for the others: top-dose activation, actives largely listed as activators; hit rate 2.4% among 320,000; AID 485313; note: % of control where 0% means no effect; nearly all actives have a fitted effect of over 60% in size
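Quantitative HTS used a cell-based reporter: Huh7 cells stably bearing the NPC1 promoter upstream of luciferase were treated with compounds for 24 h, and promoter activation was read as luminescence.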
SMN2 splice up: enhancers of SMN2 splice variant expression. AID 1458. hit rate 2.8% among 210,000. Potency, µM (titrated, usually from 46.1 µM), without a hit: at the highest dose activity change, positive = activation, most hits filed as activators. HEK293 SMN2-luciferase splicing reporter, luminescence, 30-36 h; note: % of control where 0% means no effect; nearly all actives have a fitted effect of over 55% in size
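HEK293 cells carry an SMN2 minigene-luciferase reporter in which exon 7 inclusion puts luciferase in frame. Cells were seeded at 2000 cells/well, attached for 10-12 hours, then exposed to compounds for 30-36 hours at 37C before ONE-Glo luminescence.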
FLuc counter: inhibits or activates purified firefly luciferase, miR-21 counter-screen; Potency, µM (series often up to 57.5 µM), for the others: top-dose activity change, negative = inhibition, actives largely listed as inhibitors; purified FLuc, Km substrates, luminescence inhibition; P08659; hit rate 6.9% among 360,000;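 note: plate controls were vehicle for no effect and reference inhibitor for full effect; nearly all actives have a fitted effect of over 55% in size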
Target sequence (P08659 whole entry, looked up): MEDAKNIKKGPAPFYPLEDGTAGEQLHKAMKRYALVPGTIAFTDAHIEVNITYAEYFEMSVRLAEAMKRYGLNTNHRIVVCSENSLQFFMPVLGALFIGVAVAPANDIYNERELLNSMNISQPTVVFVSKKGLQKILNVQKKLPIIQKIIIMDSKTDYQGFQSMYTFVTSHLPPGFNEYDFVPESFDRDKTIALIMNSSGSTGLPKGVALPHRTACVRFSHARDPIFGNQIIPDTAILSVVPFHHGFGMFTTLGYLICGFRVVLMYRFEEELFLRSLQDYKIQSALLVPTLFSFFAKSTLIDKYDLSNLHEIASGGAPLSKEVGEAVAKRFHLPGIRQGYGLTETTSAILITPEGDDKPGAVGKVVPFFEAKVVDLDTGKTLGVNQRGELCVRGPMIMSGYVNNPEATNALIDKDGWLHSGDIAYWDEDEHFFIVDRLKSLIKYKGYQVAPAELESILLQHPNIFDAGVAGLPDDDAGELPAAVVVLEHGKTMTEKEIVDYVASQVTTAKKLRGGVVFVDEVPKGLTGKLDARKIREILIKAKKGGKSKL
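Biochemical qHTS of compounds, final roughly 60 µM downward over six points, against 10 nM purified firefly luciferase using Km concentrations of substrates (10 uM D-luciferin, 10 uM ATP) in Tris acetate pH 7.5 buffer; luminescence output.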
* marks the source's active call; other numbers are inactive results; ? = inconclusive; nt = not tested or not shown. Compounds with a hit are over-represented: about 7.3% of the library has one in this group of screens. Calls come from the whole dose curve; as a rule, active = well fitted curve in the direction sought with a large enough effect; inconclusive = small, poorly fitted or top-dose-only effect, or another doubt; inactive = no such curve, though single readings can be large; an effect the other way counts as inactive or inconclusive. Potency is the fitted concentration of half-maximal effect.

SMILES	Rab9 promoter act	Luc counter	ELG1 genotox	NPC1 prom act	SMN2 splice up	FLuc counter
O=C(CN1C(=O)NC2(CCCCCCC2)C1=O)Nc1ccc(Br)cc1Br	2%	nt	-1%	-7%	nt	1%
Cc1cccc(NC(=O)CSc2n[nH]c(-c3ccncc3)n2)c1	-1%	-2%	0%	-3%	-7%	?
COc1ccc(-c2nc3ccc(N4CCN(C)CC4)cc3c(=O)[nH]2)cc1	28%	0%	?	22%	49%	15µM*
O=C(Nc1nccs1)c1ccc2c(c1)OCO2	1.6µM*	nt	?	2.2µM*	nt	6µM*
CN1CCN(C(=S)c2ccc(-c3cc(Cl)ccc3Cl)o2)CC1	2%	nt	-1%	3%	nt	17µM*
O=C(c1cc(COc2ccc(F)cc2Cl)on1)N1CCCCCC1	2µM*	nt	?	1.8µM*	nt	6.7µM*
COc1ccc(/C=N/NC(=O)c2ccco2)cc1OCc1ccccc1	-4%	nt	-1%	0%	nt	-12%
CC(=O)Oc1ccccc1N(C(C)=O)S(=O)(=O)c1ccc(C)cc1	4%	2%	-1%	-4%	-36%	4%
COc1cccc(CNc2ccc3c(c2)nc(C)n3C)c1OC	?	nt	?	?	nt	24µM*
Cc1ccc(OCc2cc(C(=O)N3CCCCCCC3)no2)cc1C	?	nt	22%	?	nt	?
Brc1ccccc1OCCCCn1cnc2ccccc21	-1%	1%	?	-4%	-46%	11µM*
COc1ccc(Cl)cc1NC(=O)CN(C)C(=O)CCNC(=O)c1ccccc1OC	-2%	nt	2%	0%	nt	0%
COc1ccc(C2c3c(-c4ccccc4)n[nH]c3C(=O)N2c2ccc(C(=O)O)cc2)cc1 (centres undefined)	-1%	nt	8%	-6%	nt	17µM*
Cc1oc(-c2ccc(-c3ccccc3)cc2)nc1CN(C)C1CCOC1 (centres undefined)	?	-1%	?	?	nt	9.5µM*
NC(=O)N/N=C/c1ccc2cccc(OCc3ccccc3)c2n1	1%	nt	7%	-1%	nt	19µM*
COc1cccc(NC(=O)CSc2nnc(CNC(=O)c3ccccc3F)o2)c1	3%	nt	12%	-3%	nt	-3%
O=C(NC1CCCCCC1)c1ccc(CN2CCOCC2)cc1	3.5µM*	-3%	?	3.2µM*	?	17µM*
COc1cc(C2N(C)C(=O)c3ccccc3N2C)ccc1O (centres undefined)	0%	nt	-1%	-4%	nt	3%
COc1ccc(C(=O)NCCC2=CCCCC2)cc1	0.32µM*	-5%	1.5µM*	0.35µM*	2.5µM*	0.85µM*
CCn1cc(C(=O)NCCCN2CCC(C)CC2)c(=O)c2cc(S(=O)(=O)N3CCCC3)ccc21	-6%	-2%	0%	-3%	-7%	-2%
CC1CCN(C2=NC(=O)/C(=C/c3cn(-c4ccccc4)nc3-c3cccc(S(=O)(=O)N(C)C)c3)S2)CC1	?	0%	1%	23%	-2%	2.7µM*
Cc1nc2c([N+](=O)[O-])c(C)c(C)cc2[nH]1	-5%	0%	0%	2%	-5%	-1%
CC1CC(C)CN(C(=O)c2cc3ccccc3o2)C1 (centres undefined)	?	nt	23µM*	23%	nt	?
COCCn1c(SCC(=O)NC2CCCCC2C)nc2ccccc2c1=O (centres undefined)	0%	nt	4%	0%	nt	2%
COC(=O)c1cc(-c2ccc(NC(C)=O)cc2)nc2ccccc12	-3%	3%	-3%	-1%	-5%	12µM*
SMILES	Rab9 promoter act	Luc counter	ELG1 genotox	NPC1 prom act	SMN2 splice up	FLuc counter
CCOC(=O)c1ccoc1CSCc1ccc(C(=O)OC)o1	17%	-1%	21µM*	-1%	13%	5%
CC(C)c1ccc(N(C(=O)c2csnn2)C(C(=O)NC(C)(C)C)c2ccncc2)cc1 (centres undefined)	16%	0%	7%	13%	-4%	?
O=C(NNC(=O)c1cc2ccccc2cc1O)c1cccs1	3.5µM*	nt	?	3.2µM*	nt	12µM*
Cn1c(=O)oc2cc(S(=O)(=O)N3CCN(c4ccccn4)CC3)ccc21	-4%	2%	14%	-5%	-11%	2%
COc1ccc(-c2ccc(SCC(=O)NCc3ccco3)nn2)cc1	?	-5%	?	21%	7%	8.5µM*
Cc1ccc(N2C(=O)c3n[nH]c(C)c3C2c2ccc(C(C)C)cc2)cc1 (centres undefined)	nt	nt	nt	nt	-16%	-15%
O=C(Nc1nc(-c2ccccc2)cs1)c1ccco1	?	nt	-15%	?	nt	15µM*
COC(=O)CN1C(=O)COc2ccc(S(=O)(=O)N3CCOCC3)cc21	-2%	nt	0%	7%	nt	1%
CCN(CC)CCNC(=O)Cn1nc(Cc2ccccc2)c2ccccc2c1=O	-9%	0%	0%	-2%	-2%	-1%
N#C/C(=C\N1CCOCC1)c1ccccc1	0%	-4%	-2%	-3%	-20%	-1%
CCOC(=O)Cc1csc(NC(=O)c2cccs2)n1	20%	-6%	?	17%	-4%	19µM*
CCN(CC)c1ccc(/C=N/NC(=O)CNC(=O)c2ccc3c(c2)OCCO3)cc1	6%	nt	-3%	3%	nt	17µM*
COc1ccc(CCNC(=O)Cn2nnc(-c3ccc(OC)c(OC)c3)n2)cc1OC	-3%	2%	-3%	-3%	-8%	-6%
Cc1cc(Cl)ccc1NC(=S)N1CCN(C(=O)C2CCCO2)CC1 (centres undefined)	4%	-3%	0%	0%	?	2%
CN1CCN(Cc2ccc(OCc3ccccc3)cc2)CC1	?	0%	?	?	-5%	13µM*
COc1ccc(NC(=O)CSc2nc3nc(C)cc(C)n3n2)cc1OC	nt	nt	nt	nt	nt	2%
CC(=O)Nc1cccc(OCC(=O)Nc2ccc(F)cc2)c1	20%	1%	5%	14%	?	?
Cc1nn(-c2ccccc2)c(C)c1C(=O)OCC(=O)Nc1cccc(S(N)(=O)=O)c1	-4%	nt	-19%	0%	nt	?
O=C(NCCCN1CCN(c2ccccc2F)CC1)C1CC(=O)N(C2CCCC2)C1 (centres undefined)	-10%	-2%	1%	1%	17%	6%
COc1ccc(-c2cc(C(=O)N3CCOCC3)no2)cc1OC	22%	-4%	?	?	21%	?
O=C(Nc1ccccc1)OCC1CCCN2CCCCC12 (centres undefined)	-2%	-5%	3%	1%	13%	-8%
COCCNC(=O)C1(CC(C)C)C=CCN1C(C)=O (centres undefined)	nt	3%	nt	nt	5%	nt
CCOc1ccc(N/C=C/C(=O)c2ccc(OC)cc2)cc1	?	nt	9%	?	nt	1.2µM*
O=C(N/N=C/c1cccc(O)c1)c1ccc2c(c1)OCCO2	-1%	nt	?	?	nt	1.7µM*
Cc1nc2ccccc2c(=O)n1/N=C/c1cn(-c2ccccc2)nc1-c1cccs1	26%	10%	-1%	19%	-17%	2.7µM*
CN(C)c1ccc(N=Nc2ccccc2Br)cc1	6.3µM*	nt	?	3.5µM*	nt	0.19µM*
